Assay results reported in PubChem BioAssay AID504848 (National Center for Advancing Translational Sciences (NCATS), 2011).
The campaign covered roughly 2,300 compounds. About 1,400 (61%) were called active. Inconclusive results (about 29%) are left out. Calls come from the whole dose curve; as a rule, active = well fitted inhibition curve with a large enough effect; inconclusive = small, poorly fitted or top-dose-only effect, or effect the other way; inactive = no such curve, though single readings can be large or run the other way. The set was probably picked from earlier hits. This is one part of the list.

Experiment: Confirmation screen for delayed death inhibitors of the malarial parasite plastid, 96 hour incubation; note: nearly all actives have a fitted effect of over 60% in size
Conditions: P. falciparum luciferase growth in erythrocytes; series mostly up to 28.7 µM
Outline: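 Erythrocytes infected with luciferase-expressing P. falciparum (2% hematocrit, 0.1% parasitemia final) in RPMI 1640 with 0.5% Albumax, exposed to compounds 96 h at 37 C, 5% CO2. Growth inhibition read as decreased luciferase luminescence.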
Potency is the fitted concentration of half-maximal effect.

Compound | Potency
COc1cccc(-c2sc3ccc(OC)cc3c2-c2cc(F)cc(OC)c2)c1 | 10 µM (active)
CCN1C(=O)[C@@H]2[C@@H](c3ccc(SC4CCCCC4)c(OC)c3)N3CCC[C@@]3(C(=O)OC)[C@@H]2C1=O | 2.51 µM (active)
CCC(C(=O)NCCc1ccccc1OC)n1nc(C)c2c(C)n(-c3ccccc3)nc2c1=O (stereo not given) | 10 µM (active)
COCCn1c(SCC(=O)Nc2ccccc2F)nc2c(c1=O)SCC2 | inactive
O=S(=O)(c1ccc(SCCO)nc1)N1CCOCC1 | inactive
C=CCNC(=O)c1onc(CSc2ccc(Cl)cc2)c1C(=O)O | inactive
COc1ccc2nc3oc(C(=O)NCc4cccs4)cc3cc2c1 | 2.24 µM (active)
CC1CCC/C=C/C(=O)c2c(O)cc(O)cc2CC(=O)O1 (stereo not given) | 5.01 µM (active)
COc1ccccc1-n1nnnc1S(=O)(=O)Cc1ccc(Cl)cc1 | 7.08 µM (active)
CN1CCN(c2ncnc3c2c(-c2ccccc2)cn3-c2ccc(F)cc2)CC1 | 11.2 µM (active)
COC(=O)Nc1ccc2c(c1)N(C(=O)CCCl)c1ccccc1S2 | 12.6 µM (active)
Cn1nnnc1Sc1ncnc2scc(-c3ccc[nH]3)c12 | 11.2 µM (active)
CCN1CCN(c2ncnc3c2c(-c2ccccc2)cn3-c2ccc(F)cc2)CC1 | 10 µM (active)
O=C(O)CCc1ccc(-c2ccccc2)n1-c1ccc(C(=O)O)cc1 | inactive
CC(NC(=O)c1ccc([N+](=O)[O-])o1)C12CC3CC(CC(C3)C1)C2 (stereo not given) | 6.31 µM (active)
Cc1ccc(-n2ncc3c(SCc4ccccn4)ncnc32)c(C)c1 | 14.1 µM (active)
O=C(NCc1ccc2[nH]c3c(c2c1)CCCC3)c1ccc(S(=O)(=O)N2CCCC2)cc1 | 12.6 µM (active)
O=C(NC1CCCCC1)N1CCN(c2ccc([N+](=O)[O-])cc2)CC1 | 12.6 µM (active)
CC[C@@H]1CC=C[C@H]2[C@H]1C(=O)N(Cc1ccccc1)[C@H]2c1ccoc1 | 7.08 µM (active)
COc1ccccc1OCCCOc1cccc(/C=C2\SC(=O)NC2=O)c1 | 11.2 µM (active)
CC(C)NC(=O)c1onc(CSc2cccc(F)c2)c1C(=O)O | inactive
CC(CN1CCC(n2nccc2NC(=O)c2ccccc2Cl)CC1)c1ccccc1 (stereo not given) | 10 µM (active)
OCC1(CCOc2ccccc2)CCN(Cc2nc3ccc(F)cc3[nH]2)CC1 | 12.6 µM (active)
CC1(C)COC(/C=C/c2cccc([N+](=O)[O-])c2)=N1 | 8.91 µM (active)
O=C1CSC(c2cccnc2)N1CCc1ccccn1 (stereo not given) | inactive
